Reference: PubChem BioAssay (NCI)
The panel holds about 79,000 compounds, 15% with a hit somewhere; the sample as a whole holds those more often. Values without a mark were called inactive. The source made the active and inactive calls. Rule as the data show it: active = growth inhibition above about 70%; inactive = the rest.

Experiments:
[1] = NCI Yeast Anticancer Drug Screen. Data for the rad50 strain (AID 155);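 also: 0% = growth of vehicle-only cultures of the same strain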; details: S. cerevisiae rad50 strain growth inhibition; at 50.0 µM; hits give high values
Procedure, shortened: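 Inhibition values express reduced yeast growth in compound-treated cultures relative to vehicle-treated controls.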

[2] = NCI Yeast Anticancer Drug Screen. Data for the mec2-1 strain (AID 157); details: S. cerevisiae mec2-1 strain, at 50.0 µM, hits give high values
Procedure, shortened: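 Compounds were applied to mec2-1 yeast cells. Their growth was then compared with that of vehicle-treated cultures to give growth inhibition.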

[3] = NCI Yeast Anticancer Drug Screen. Data for the sgs1 mgt1 strain (AID 161);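 also: 0% = growth of cultures given vehicle only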; details: S. cerevisiae sgs1 mgt1 strain, at 50.0 µM, hits give high values
Procedure, shortened: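 Percent growth inhibition was derived by comparing compound-exposed mutant yeast with vehicle-exposed cultures. The strain carries alterations in DNA damage repair.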

[4] = NCI Yeast Anticancer Drug Screen. Data for the cln2 rad14 strain (AID 165);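 also: 0% = growth equal to vehicle treated cultures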; details: S. cerevisiae cln2 rad14 strain, at 50.0 µM, hits give high values
Procedure, shortened: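 Strain: cln2 rad14 yeast, altered in cell cycle control and DNA damage repair. Read-out: growth inhibition vs vehicle.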

[5] = NCI Yeast Anticancer Drug Screen. Data for the bub3 strain (AID 167); details: S. cerevisiae bub3 mutant strain, at 50.0 µM, hits give high values
Procedure, shortened: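 Steps: expose the mutant yeast strain to compound; grow alongside vehicle-treated cultures; measure growth; express inhibition against the vehicle cultures.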

[6] = NCI Yeast Anticancer Drug Screen. Data for the mlh1 rad18 strain (AID 175); details: S. cerevisiae mlh1 rad18 strain growth inhibition; at 50.0 µM; hits give high values
Procedure, shortened: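 A repair-deficient yeast strain is exposed to test compound, and growth is scored relative to vehicle-treated controls.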

## Cc1ccccc1-n1c(/C=C\c2ccccn2)nc2ccccc2c1=O
[1]
  growth inhibition: 36.7%
[2]
  growth inhibition: 8.65%
[3]
  growth inhibition: 33.4%
[4]
  growth inhibition: 35.6%
[5]
  growth inhibition: 53.6%
[6]
  growth inhibition: 23.6%

## NNc1ccc([N+](=O)[O-])cc1
[1]
  growth inhibition: 23.9%
[2]
  growth inhibition: 26.3%
[3]
  growth inhibition: 40.9%
[4]
  growth inhibition: -10.3%
[5]
  growth inhibition: 54.9%
[6]
  growth inhibition: 51.6%

## O=C/C=C/c1ccccc1.[Fe+2].[c-]1[c-][c-][cH-][c-]1.[c-]1[c-][c-][cH-][c-]1
[1]
  growth inhibition: 4.65%
[2]
  growth inhibition: -48.2%
[3]
  growth inhibition: 1.65%
[4]
  growth inhibition: 7.85%
[5]
  growth inhibition: 11.4%
[6]
  growth inhibition: 0.4%

## CC(C)C1C=Cc2ccccc21 (stereo unspecified)
[1]
  growth inhibition: 13.8%
[2]
  growth inhibition: 1.85%
[3]
  growth inhibition: 4.45%
[4]
  growth inhibition: -13.1%
[5]
  growth inhibition: -3.55%
[6]
  growth inhibition: 28.8%

## c1ccc(CN2C3c4ccccc4C2c2ccccc23)cc1
[1]
  growth inhibition: -0.15%
[2]
  growth inhibition: -2.2%
[3]
  growth inhibition: -4%
[4]
  growth inhibition: -12.3%
[5]
  growth inhibition: -2.8%
[6]
  growth inhibition: 3%

## CC(=O)CC(C)=O.CC(=O)CC(C)=O.[Cl][Sn][c]1ccccc1
[1]
  growth inhibition: 40.8%
[2]
  growth inhibition: 23.7%
[3]
  growth inhibition: 49.6%
[4]
  growth inhibition: 8.4%
[5]
  growth inhibition: 35.1%
[6]
  growth inhibition: 57.5%

## COc1ccc(/C=C/C=C2C(=O)NC(=S)NC2=O)cc1
[1]
  growth inhibition: 25.6%
[2]
  growth inhibition: 4.55%
[3]
  growth inhibition: 29.1%
[4]
  growth inhibition: 11.2%
[5]
  growth inhibition: 0.75%
[6]
  growth inhibition: 25.2%

## CC1=CC(=O)C2=C(C)C[C@H](O)[C@@H]3[C@H](OC(=O)[C@H]3C)[C@@H]12
[1]
  growth inhibition: -2.45%
[2]
  growth inhibition: 2.95%
[3]
  growth inhibition: 6.4%
[4]
  growth inhibition: 17.2%
[5]
  growth inhibition: 6.25%
[6]
  growth inhibition: 8.85%

## CCOC(CCCN1CCC2(CC1)C(=O)N(C)CN2c1ccccc1)(OCC)c1ccc(F)cc1
[1]
  growth inhibition: 8.45%
[2]
  growth inhibition: 20.8%
[3]
  growth inhibition: 16.4%
[4]
  growth inhibition: 2.3%
[5]
  growth inhibition: 30.2%
[6]
  growth inhibition: 25.2%

## CCC(N)CBr (stereo unspecified)
[1]
  growth inhibition: -9.65%
[2]
  growth inhibition: 1.7%
[3]
  growth inhibition: -9.5%
[4]
  growth inhibition: -16.9%
[5]
  growth inhibition: 5.3%
[6]
  growth inhibition: 8.9%

## CC1(c2ccccc2)CC12C(=O)NC(=O)NC2=O (stereo unspecified)
[1]
  growth inhibition: -69.1%
[2]
  growth inhibition: -22.6%
[3]
  growth inhibition: -18.9%
[4]
  growth inhibition: -8.75%
[5]
  growth inhibition: -27.7%
[6]
  growth inhibition: -20.9%

## O=C1C(NCC(O)CO)=C(N2CC2)C(=O)C(NCC(O)CO)=C1N1CC1 (stereo unspecified)
[1]
  growth inhibition: -0.05%
[2]
  growth inhibition: 7%
[3]
  growth inhibition: 1.15%
[4]
  growth inhibition: 4.55%
[5]
  growth inhibition: 8.8%
[6]
  growth inhibition: 25.6%

## COc1ccc2c3c1OC1C(OC)(OC)C=C[C@@]4(Br)[C@@H](C2)N(CC2CC2)CC[C@]314 (stereo partly specified)
[1]
  growth inhibition: 34.1%
[2]
  growth inhibition: 5.6%
[3]
  growth inhibition: -35.1%
[4]
  growth inhibition: -8.55%
[5]
  growth inhibition: -9.9%
[6]
  growth inhibition: -44.6%

## O=[Se](=O)(O)O
[1]
  growth inhibition: -45%
[2]
  growth inhibition: -20.2%
[3]
  growth inhibition: -8.4%
[4]
  growth inhibition: -74.7%
[5]
  growth inhibition: -12.6%
[6]
  growth inhibition: -14.5%

## CCOP(=O)(OCC)Oc1ccncc1
[1]
  growth inhibition: -2.8%
[2]
  growth inhibition: -0.3%
[3]
  growth inhibition: -7.6%
[4]
  growth inhibition: -4.25%
[5]
  growth inhibition: 7.75%
[6]
  growth inhibition: 4.1%

## C[C@]12CC[C@H]3[C@@H](CC=C4C=C(P(=O)(O)O)CC[C@@]43C)[C@@H]1CC[C@@H]2O
[1]
  growth inhibition: -8.1%
[2]
  growth inhibition: 5.2%
[3]
  growth inhibition: -8.55%
[4]
  growth inhibition: -56.3%
[5]
  growth inhibition: -12.9%
[6]
  growth inhibition: -10.1%

## CCOP(=O)(OCC)O/N=C(/CC)c1ccccc1
[1]
  growth inhibition: 5.35%
[2]
  growth inhibition: -8.75%
[3]
  growth inhibition: 11.4%
[4]
  growth inhibition: -13.4%
[5]
  growth inhibition: -1.55%
[6]
  growth inhibition: -12.1%

## O=P(CCP(=O)(c1ccccc1)c1ccccc1)(c1ccccc1)c1ccccc1
[1]
  growth inhibition: -17.6%
[2]
  growth inhibition: -23.1%
[3]
  growth inhibition: -0.5%
[4]
  growth inhibition: 26.2%
[5]
  growth inhibition: 3.2%
[6]
  growth inhibition: 3.75%

## COC(=S)NP(=O)(NC(=S)OC)NC(=S)OC
[1]
  growth inhibition: 11.7%
[2]
  growth inhibition: -3.4%
[3]
  growth inhibition: 9.65%
[4]
  growth inhibition: -35%
[5]
  growth inhibition: -1.95%
[6]
  growth inhibition: 8.25%

## CCCCCSP(SCCCCC)c1ccccc1
[1]
  growth inhibition: 79.8% (active)
[2]
  growth inhibition: 67.3%
[3]
  growth inhibition: 79.5% (active)
[4]
  growth inhibition: 37.6%
[5]
  growth inhibition: 40.4%
[6]
  growth inhibition: 61.8%

## COc1ccc2c(c1O)C1=CC(=O)CC[C@]13CCN(C)[C@H]3C2
[1]
  growth inhibition: -14.1%
[2]
  growth inhibition: -38.3%
[3]
  growth inhibition: -14.2%
[4]
  growth inhibition: 6.15%
[5]
  growth inhibition: -15.2%
[6]
  growth inhibition: -10.2%

## NC(=O)CCC(NC(=O)Cc1ccccc1)C(=O)O (stereo unspecified) (tested in a mixture with another compound)
[1]
  growth inhibition: -4.45%
[2]
  growth inhibition: -14.1%
[3]
  growth inhibition: 0.25%
[4]
  growth inhibition: -29.9%
[5]
  growth inhibition: -9.65%
[6]
  growth inhibition: 8.95%

## Clc1cccc(Cl)c1CBr
[1]
  growth inhibition: 23.1%
[2]
  growth inhibition: -19.1%
[3]
  growth inhibition: 19.3%
[4]
  growth inhibition: 15.8%
[5]
  growth inhibition: 15.3%
[6]
  growth inhibition: 10.1%

## CN(C)C1OCC(C)(C)CO1
[1]
  growth inhibition: -13.9%
[2]
  growth inhibition: -34.7%
[3]
  growth inhibition: -5.55%
[4]
  growth inhibition: 12.3%
[5]
  growth inhibition: -18%
[6]
  growth inhibition: -7.1%

## C[CH2][Sn]([I])([CH2]C)[CH2]C
[1]
  growth inhibition: 96% (active)
[2]
  growth inhibition: 98% (active)
[3]
  growth inhibition: 97.1% (active)
[4]
  growth inhibition: 98.3% (active)
[5]
  growth inhibition: 98.1% (active)
[6]
  growth inhibition: 98.5% (active)

## COc1ccc2c(c1OC)C(=O)O[C@@H]2[C@H]1c2cc3c(cc2CCN1C)OCO3
[1]
  growth inhibition: -8.75%
[2]
  growth inhibition: -4.8%
[3]
  growth inhibition: 0.95%
[4]
  growth inhibition: 6.75%
[5]
  growth inhibition: 4.8%
[6]
  growth inhibition: -43.5%

## O=C(Nc1cccc(Cl)c1)Oc1ccc(S(=O)(=O)F)cc1Cl
[1]
  growth inhibition: 92.3% (active)
[2]
  growth inhibition: 94.7% (active)
[3]
  growth inhibition: 95.7% (active)
[4]
  growth inhibition: 91.2% (active)
[5]
  growth inhibition: 90.9% (active)
[6]
  growth inhibition: 94.8% (active)

## CN(C)CCCN1CCCCC1
[1]
  growth inhibition: 8.7%
[2]
  growth inhibition: -0.65%
[3]
  growth inhibition: -4.45%
[4]
  growth inhibition: 3.8%
[5]
  growth inhibition: 7.05%
[6]
  growth inhibition: -8%

## O=Cc1ccccc1O.[Zn+2]
[1]
  growth inhibition: 9.25%
[2]
  growth inhibition: 6.2%
[3]
  growth inhibition: 2.8%
[4]
  growth inhibition: 3.6%
[5]
  growth inhibition: 0.75%
[6]
  growth inhibition: 1.6%

## O=P(Oc1ccccc1)(Oc1ccccc1)C(O)c1ccccc1 (stereo unspecified)
[1]
  growth inhibition: 11.2%
[2]
  growth inhibition: 3.55%
[3]
  growth inhibition: 16.8%
[4]
  growth inhibition: 0.65%
[5]
  growth inhibition: -8.4%
[6]
  growth inhibition: -2%

## COc1ccc(-n2c(C)nc3ccccc3c2=O)cc1CN(CCCl)CCCl
[1]
  growth inhibition: 4.45%
[2]
  growth inhibition: -3.55%
[3]
  growth inhibition: -8.15%
[4]
  growth inhibition: -22.1%
[5]
  growth inhibition: 2.6%
[6]
  growth inhibition: 2.3%

## COc1cc(O)c([N+](=O)[O-])cc1[N+](=O)[O-]
[1]
  growth inhibition: -6.4%
[2]
  growth inhibition: 0.35%
[3]
  growth inhibition: -2.9%
[4]
  growth inhibition: 0%
[5]
  growth inhibition: 18.9%
[6]
  growth inhibition: 5.05%

## Oc1ccc(O)c(Br)c1
[1]
  growth inhibition: 18.8%
[2]
  growth inhibition: 5.9%
[3]
  growth inhibition: 28.1%
[4]
  growth inhibition: -21.3%
[5]
  growth inhibition: -4.85%
[6]
  growth inhibition: 29.4%

## O=C1c2ccccc2OP(=O)(OCC(F)(F)F)OC1(C(F)(F)F)C(F)(F)F (stereo unspecified)
[1]
  growth inhibition: -21.4%
[2]
  growth inhibition: -54.7%
[3]
  growth inhibition: -15.2%
[4]
  growth inhibition: -65.5%
[5]
  growth inhibition: -41.5%
[6]
  growth inhibition: -22.8%

## O=C1NC2C(=CC(O)C(O)C2O)c2cc3c(cc21)OCO3 (stereo unspecified)
[1]
  growth inhibition: 29.9%
[2]
  growth inhibition: 44.2%
[3]
  growth inhibition: 35.8%
[4]
  growth inhibition: 47.1%
[5]
  growth inhibition: 39.1%
[6]
  growth inhibition: 37.2%

## Clc1ccc(C2CC3CCCCN3O2)cc1 (stereo unspecified)
[1]
  growth inhibition: 13.6%
[2]
  growth inhibition: 3%
[3]
  growth inhibition: 5.9%
[4]
  growth inhibition: -1.1%
[5]
  growth inhibition: 11.6%
[6]
  growth inhibition: 5.45%

## O=C(NCC(O)CO)c1cc(N(CCCl)CCCl)c([N+](=O)[O-])cc1[N+](=O)[O-] (stereo unspecified)
[1]
  growth inhibition: 3.8%
[2]
  growth inhibition: -35.9%
[3]
  growth inhibition: -10.5%
[4]
  growth inhibition: -63.6%
[5]
  growth inhibition: -10.4%
[6]
  growth inhibition: 6.35%

## Cc1cc2oc(=O)c3c(c2c(O)c1CN1CCOCC1)CCCC3
[1]
  growth inhibition: 34.1%
[2]
  growth inhibition: 14.4%
[3]
  growth inhibition: 16.5%
[4]
  growth inhibition: 15.6%
[5]
  growth inhibition: 18.1%
[6]
  growth inhibition: 15.8%

## NC(=O)Oc1ccccc1
[1]
  growth inhibition: -4.5%
[2]
  growth inhibition: -26.4%
[3]
  growth inhibition: 5.4%
[4]
  growth inhibition: 12.1%
[5]
  growth inhibition: -10%
[6]
  growth inhibition: -3.6%

## CC(=O)Nc1cccc([As]=O)c1 (stereo unspecified)
[1]
  growth inhibition: 11.5%
[2]
  growth inhibition: 2.75%
[3]
  growth inhibition: 9.95%
[4]
  growth inhibition: 7.6%
[5]
  growth inhibition: -10.8%
[6]
  growth inhibition: 19.1%

## O=C(CC(O)C(Cl)(Cl)Cl)CC(O)C(Cl)(Cl)Cl (stereo unspecified)
[1]
  growth inhibition: 15%
[2]
  growth inhibition: -0.7%
[3]
  growth inhibition: 10.2%
[4]
  growth inhibition: 18%
[5]
  growth inhibition: 20.4%
[6]
  growth inhibition: 13.4%
